Experimental findings from PubChem BioAssay (NCI) are described below.

Compounds without any hit were thinned out: in the full panel of roughly 83,000, 20% have a hit.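 Note: values are percent growth. 100 is the growth of untreated cells, values between 100 and 0 indicate rising inhibition; between -100 and 0 indicates cell death.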 Values without a mark were called inactive. Calls of active or inactive are those of the source. How the source made its calls: active means growth percent below 10; inactive means the rest.

Some test systems named below: SR leukemia; OVCAR-8 ovarian; OVCAR-5 ovarian; OVCAR-4 ovarian; SK-OV-3 ovarian; IGROV1 ovarian; OVCAR-3 ovarian; HS 578T breast; NCI/ADR-RES ovarian; T-47D breast; BT-549 breast; MDA-MB-435 melanoma; SW-620 colon; MCF7 breast; HCT-116 colon; HCC-2998 colon; KM12 colon; MDA-MB-468 breast; RPMI-8226 leukemia.
Holding throughout (assay): NCI-60 one-dose screen, 48 h (100 = growth as untreated, 0 = no growth, -100 = all killed)
Settings in all cases: 10 µM unless noted

For the compound `CN(C)CCn1c2ccccc2c2nc3cc(C(F)(F)F)ccc3nc21`, the growth was 11.1% with SR leukemia; 35.7% in the assay with OVCAR-8 ovarian; 38.8% in the assay on OVCAR-5 ovarian; 54.3% in the assay on OVCAR-4 ovarian; 41.5% in the assay with SK-OV-3 ovarian; 22.4% in the assay with IGROV1 ovarian. The growth in the assay with OVCAR-3 ovarian was 69.2%; in the assay with HS 578T breast, 65.8%; in the assay on NCI/ADR-RES ovarian, 30.2%; in the assay on T-47D breast, 59.4%; with BT-549 breast, 62.2%; in the assay on MDA-MB-435 melanoma, 40.3%. The growth with SW-620 colon is 22.5%; with MCF7 breast it was 6.18% (active); in the assay with HCT-116 colon, 16.8%; in the assay on HCC-2998 colon it was 41.6%; in the assay with KM12 colon it was 42.9%; with MDA-MB-468 breast, 35.3%.
Take `COc1ccc(-c2nnc3ccc(N/N=C/c4ccc(O)cc4)nn23)cc1`: the growth with RPMI-8226 leukemia is 13.1%; with OVCAR-8 ovarian it was 45.4%; in the assay on OVCAR-5 ovarian, 88.9%; in the assay on OVCAR-4 ovarian, 47.9%; in the assay on SK-OV-3 ovarian, 104%; in the assay with IGROV1 ovarian, 39.3%. The growth was 37.6% in the assay on OVCAR-3 ovarian; 46.8% with HS 578T breast; 26% with NCI/ADR-RES ovarian; 45.4% in the assay with T-47D breast; 45.8% in the assay with MDA-MB-435 melanoma; 67.1% in the assay with SW-620 colon. Further, the growth with MCF7 breast was 13.2%; in the assay with HCT-116 colon it was 27.3%; with HCC-2998 colon, 14.9%; with KM12 colon, 28.5%; in the assay with MDA-MB-468 breast, 48.2%.
Turning to `O=C(O)c1ccc(-c2ccc(/C=N/NC(=O)c3[nH]c4ccc(Br)cc4c3-c3ccccc3)s2)cc1`, the growth in the assay on SR leukemia is 0.386% (active); with RPMI-8226 leukemia, 12.1%; with OVCAR-8 ovarian it was 20.2%; in the assay with OVCAR-4 ovarian, 22.5%; in the assay with SK-OV-3 ovarian it was 16.8%; with IGROV1 ovarian, 14.7%. In addition, the growth in the assay with OVCAR-3 ovarian is 2.13% (active); in the assay with NCI/ADR-RES ovarian, 19.9%; in the assay on T-47D breast it was 16%; in the assay with BT-549 breast it was 8.87% (active); with MDA-MB-435 melanoma, 4.27% (active); with MCF7 breast, 7.47% (active). The growth is 11.1% in the assay on HCT-116 colon, -66% (active) in the assay on HCC-2998 colon and -14.8% (active) in the assay with KM12 colon.
Regarding `COc1ccc(C(=O)/C=C/c2cccc(Br)c2)cc1S(N)(=O)=O`, the growth was -15.9% (active) in the assay with RPMI-8226 leukemia; -95.1% (active) in the assay with OVCAR-8 ovarian; -92% (active) in the assay on OVCAR-5 ovarian; 7.28% (active) with OVCAR-4 ovarian; 8.53% (active) with SK-OV-3 ovarian; -33.7% (active) in the assay with IGROV1 ovarian. Moreover, the growth with OVCAR-3 ovarian is -47.7% (active); in the assay with HS 578T breast, 30.8%; in the assay on NCI/ADR-RES ovarian, -21.5% (active); with T-47D breast it was -71.4% (active); with MDA-MB-435 melanoma, -5.65% (active); in the assay on SW-620 colon, -19.8% (active). Besides, the growth with MCF7 breast was -77.2% (active); in the assay with HCT-116 colon it was -99.2% (active); in the assay on HCC-2998 colon, -92.8% (active); in the assay on KM12 colon it was -62.8% (active).
Consider `COc1cc2c(c(OC)c1OC)C(=O)CC(c1cccc(NC(=O)c3cccc([N+](=O)[O-])c3)c1)O2` (stereo not drawn), for which the growth with RPMI-8226 leukemia was 8.29% (active); with OVCAR-8 ovarian it was 10.2%; with OVCAR-5 ovarian, 79.3%; in the assay on OVCAR-4 ovarian, 27.1%; in the assay with SK-OV-3 ovarian, 64.2%; in the assay with IGROV1 ovarian it was 27%. Further, the growth was 19.4% in the assay with OVCAR-3 ovarian; 25.1% with HS 578T breast; 14.5% in the assay with NCI/ADR-RES ovarian; 18.6% in the assay on T-47D breast; -7.24% (active) in the assay with BT-549 breast; -16.8% (active) with MDA-MB-435 melanoma. The growth was 34.9% with SW-620 colon; 12.3% with MCF7 breast; 16.4% with HCT-116 colon; 76.4% in the assay on HCC-2998 colon; 2.26% (active) in the assay on KM12 colon; 8.62% (active) in the assay with MDA-MB-468 breast.
Turning to `COc1ccc(NC(=O)Cn2c(/C=C/c3cccc([N+](=O)[O-])c3)nc3ccccc3c2=O)cc1`, the growth in the assay on RPMI-8226 leukemia was 124%; in the assay on OVCAR-8 ovarian it was 43.3%; in the assay with OVCAR-5 ovarian, 118%; in the assay with OVCAR-4 ovarian, 44.7%; in the assay on SK-OV-3 ovarian, 42%; with IGROV1 ovarian, 104%. Further, the growth in the assay on OVCAR-3 ovarian is 50.7%; in the assay on HS 578T breast it was 66.8%; in the assay on NCI/ADR-RES ovarian, 70.8%; in the assay on T-47D breast it was 69.2%; in the assay with MDA-MB-435 melanoma it was 99.8%; in the assay with SW-620 colon, 92.6%. The growth was 46.8% in the assay with MCF7 breast; 55.4% in the assay with HCT-116 colon; 112% in the assay with HCC-2998 colon; 77.5% in the assay on KM12 colon; 83.6% in the assay with MDA-MB-468 breast.
In the case of `N/C(=N\c1nc2ccccc2s1)NC(=O)NCCCCCCO`, the growth was 32.4% in the assay with SR leukemia; 46% in the assay on RPMI-8226 leukemia; 50.7% in the assay with OVCAR-8 ovarian; 17.8% in the assay with OVCAR-4 ovarian; 59.1% in the assay on SK-OV-3 ovarian; 61.5% in the assay with IGROV1 ovarian. Also, the growth in the assay on OVCAR-3 ovarian was 61.8%; with NCI/ADR-RES ovarian it was 24.3%; in the assay with T-47D breast, 9.9% (active); in the assay with BT-549 breast it was 21.4%; in the assay on MDA-MB-435 melanoma it was 41.2%; in the assay with MCF7 breast it was 30%. Besides, the growth in the assay with HCT-116 colon is 36.9%; in the assay with HCC-2998 colon, 82%; in the assay with KM12 colon, 55.1%; with MDA-MB-468 breast, 2.33% (active).
For `COc1cc2c(c(OC)c1OC)C(=O)CC(c1cccc(NC(=O)c3cc(N)ccc3Cl)c1)O2` (stereo not drawn), the growth with RPMI-8226 leukemia is 40.2%; in the assay on OVCAR-8 ovarian, 18.8%; in the assay with OVCAR-5 ovarian it was 100%; in the assay on OVCAR-4 ovarian it was 52.7%; in the assay on SK-OV-3 ovarian, 65.6%; in the assay on IGROV1 ovarian, 72.9%. Moreover, the growth was 33.8% in the assay on OVCAR-3 ovarian; 80.6% with HS 578T breast; 20.5% with NCI/ADR-RES ovarian; 35.4% with T-47D breast; 23.3% in the assay with BT-549 breast; -41.3% (active) in the assay on MDA-MB-435 melanoma. Also, the growth is 37.4% with SW-620 colon; 14% in the assay with MCF7 breast; 34.7% with HCT-116 colon; 95.7% in the assay on HCC-2998 colon; 49.2% in the assay with KM12 colon; 5.35% (active) in the assay on MDA-MB-468 breast.
As for `O=C(Cn1c2c(sc1=O)[C@H]1[C@@H](O)[C@@H](O)[C@H](O)[C@@H]1CS2)N1CCOCC1`, the growth is 99.6% in the assay on SR leukemia; 108% in the assay on OVCAR-8 ovarian; 103% with OVCAR-5 ovarian; 102% in the assay on OVCAR-4 ovarian; 94.1% in the assay on SK-OV-3 ovarian; 105% in the assay with IGROV1 ovarian. Besides, the growth in the assay with OVCAR-3 ovarian is 105%; in the assay with HS 578T breast, 93.3%; in the assay with NCI/ADR-RES ovarian, 104%; with T-47D breast it was 93.6%; in the assay on BT-549 breast, 99.3%; in the assay on MDA-MB-435 melanoma, 101%. Also, the growth with SW-620 colon is 107%; with MCF7 breast it was 98.4%; in the assay on HCT-116 colon, 110%; in the assay on HCC-2998 colon, 111%; in the assay on KM12 colon, 103%; with MDA-MB-468 breast, 105%.
